# Test results as given in PubChem BioAssay (Tox21).
# “And” between values parts separate entries of the source, which are not always exact repeats. Equal entries are not always repeated. Inconclusive results are not listed. A call without a number means that no potency is given here. Where a structure was tested more than once in an assay, its records may differ in their call. The source made the active and inactive calls. Unless noted, the call rests on the fitted dose curve; in most records, active means well fitted curve in the direction sought with a large enough effect in the repeat runs; inconclusive means weak or mixed curves; inactive means no such curve, though single readings can be large; an effect the other way counts as inactive or inconclusive.
# Experiments:
# [1] = target: Aryl hydrocarbon receptor (Homo sapiens) (UniProt P35869); test: qHTS assay to identify small molecule that activate the aryl hydrocarbon receptor (AhR) signaling pathway (AID 743085); further: nearly all actives have a fitted effect of over 15% in size; further: potency means the concentration at half of the fitted maximal effect;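 on activation: HG2L7.5c1 human HepG2 liver cells with stably integrated DRE-driven firefly reporter; series mostly up to about 70 µM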
# Aryl hydrocarbon receptor (Homo sapiens), sequence (P35869 whole entry, looked up): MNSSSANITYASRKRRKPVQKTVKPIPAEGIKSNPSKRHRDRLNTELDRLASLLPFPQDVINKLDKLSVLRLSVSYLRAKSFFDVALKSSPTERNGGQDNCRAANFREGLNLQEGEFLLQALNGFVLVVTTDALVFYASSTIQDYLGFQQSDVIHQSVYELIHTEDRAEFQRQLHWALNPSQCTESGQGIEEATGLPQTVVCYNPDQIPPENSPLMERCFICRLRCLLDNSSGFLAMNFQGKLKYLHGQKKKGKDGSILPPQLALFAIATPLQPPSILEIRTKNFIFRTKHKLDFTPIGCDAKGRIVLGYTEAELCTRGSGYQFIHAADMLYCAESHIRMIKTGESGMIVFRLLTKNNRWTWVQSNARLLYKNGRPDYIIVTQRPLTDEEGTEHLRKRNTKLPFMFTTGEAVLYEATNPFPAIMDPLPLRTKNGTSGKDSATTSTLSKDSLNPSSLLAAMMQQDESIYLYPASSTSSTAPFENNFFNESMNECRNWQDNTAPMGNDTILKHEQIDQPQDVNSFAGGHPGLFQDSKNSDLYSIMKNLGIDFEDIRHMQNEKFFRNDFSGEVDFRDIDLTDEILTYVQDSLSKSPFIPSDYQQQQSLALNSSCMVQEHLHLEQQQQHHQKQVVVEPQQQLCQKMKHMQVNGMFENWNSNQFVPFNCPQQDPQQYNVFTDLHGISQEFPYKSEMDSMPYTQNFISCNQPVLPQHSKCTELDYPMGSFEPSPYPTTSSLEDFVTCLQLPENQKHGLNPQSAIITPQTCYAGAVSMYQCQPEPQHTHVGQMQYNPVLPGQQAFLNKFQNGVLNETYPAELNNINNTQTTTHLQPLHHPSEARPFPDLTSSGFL
# Outline: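 Compounds were tested in HepG2 hepatocellular carcinoma cells harbouring a stably integrated luciferase gene under control of 20 DREs. Increased reporter signal after 24 h treatment at 37C was taken as AhR activation.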
# [2] = qHTS assay to identify small molecule that activate the aryl hydrocarbon receptor (AhR) signaling pathway - cell viability counter screen (AID 743086);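 further: HepG2 liver cells carrying the AhR DRE luciferase reporter; series mostly up to about 70 µM; nearly all actives have a fitted effect of over 45% in size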
# Outline: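 HepG2-AhR-luc (HG2L7.5c1) cells, 4000/well, treated 24 h at 37 C with compound; viability measured as CellTiter-Fluor fluorescence after 30 min in the same wells as the luciferase read.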
# [3] = target: Peroxisome proliferator-activated receptor gamma (Homo sapiens) (UniProt P37231); test: qHTS assay to identify small molecule agonists of the peroxisome proliferator-activated receptor gamma (PPARg) signaling pathway (AID 743094; active means well fitted activation curve with a large enough effect in the signal ratio in the repeat runs, not every such curve was filed as active; the % refers to the signal ratio)
# Peroxisome proliferator-activated receptor gamma (Homo sapiens), sequence (P37231 whole entry, looked up): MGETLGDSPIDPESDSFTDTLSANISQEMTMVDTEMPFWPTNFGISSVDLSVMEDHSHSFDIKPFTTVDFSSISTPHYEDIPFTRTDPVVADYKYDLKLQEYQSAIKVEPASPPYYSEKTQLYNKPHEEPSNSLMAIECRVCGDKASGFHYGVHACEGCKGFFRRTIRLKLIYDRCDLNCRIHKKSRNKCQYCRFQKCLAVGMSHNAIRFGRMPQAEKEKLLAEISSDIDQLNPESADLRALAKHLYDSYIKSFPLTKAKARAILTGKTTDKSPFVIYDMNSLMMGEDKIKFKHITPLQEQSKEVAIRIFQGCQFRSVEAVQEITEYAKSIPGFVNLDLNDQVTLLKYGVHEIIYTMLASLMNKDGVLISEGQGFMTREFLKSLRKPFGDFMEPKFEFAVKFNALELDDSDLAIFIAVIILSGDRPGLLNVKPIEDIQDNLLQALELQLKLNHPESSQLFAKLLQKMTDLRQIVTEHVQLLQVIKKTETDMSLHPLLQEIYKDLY
# Outline: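 Beta-lactamase FRET fluorescence was the read-out after a 1 h room-temperature substrate step, following 17 h compound treatment at 37C of HEK293H cells expressing a UAS-driven bla reporter responsive to PPARg.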
# [4] = qHTS assay to identify small molecule antagonists of the peroxisome proliferator-activated receptor gamma (PPARg) signaling pathway - cell viability counter screen (AID 743194); conditions: Potency: co-treated with 50 nM rosiglitazone unless noted; further: nearly all actives have a fitted effect of over 55% in size; further: potency means the concentration at half of the fitted maximal effect
# Outline: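 Cytotoxicity counter screen in PPARg-bla HEK293H cells, same wells as reporter assay. Compounds plus 50 nM rosiglitazone (final) for 17 h at 37 C, then viability read by CellTiter-Glo luminescence.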
# [5] = qHTS assay for small molecule agonists of the antioxidant response element (ARE) signaling pathway (AID 743202; active means well fitted activation curve with a large enough effect in the signal ratio in the repeat runs, not every such curve was filed as active; the % refers to the signal ratio)
# Outline: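 Agonist mode reporter screen: HepG2 cells with ARE-controlled beta-lactamase are incubated with test compounds for 16 h at 37 C, and beta-lactamase activity is measured as fluorescence of cleaved B/G FRET substrate.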
# [6] = qHTS assay for small molecule agonists of the antioxidant response element (ARE) signaling pathway - cell viability counter screen (AID 743203; calls by dose curve; further: nearly all actives have a fitted effect of over 55% in size; further: potency means the concentration at half of the fitted maximal effect)
# Outline: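 HepG2 cells carrying ARE-driven beta-lactamase; 2,000 cells/well; 5 hrs plating; compound pinned from DMSO; 16 hrs 37C/5% CO2; CellTiter-Glo added; 30 min RT; luminescence.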
# [7] = qHTS assay for small molecule activators of the heat shock response signaling pathway - cell viability counter screen (AID 743209); further: nearly all actives have a fitted effect of over 50% in size; further: potency means the concentration at half of the fitted maximal effect
# Outline: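 Luminescence from CellTiter-Glo, added after the beta-lactamase FRET read, gave the viability signal. Cells were HSE-bla HeLa treated with DMSO-dissolved compounds for 5 h at 37 C following overnight plating.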
# [8] = qHTS assay to identify small molecule antagonists of the peroxisome proliferator-activated receptor delta (PPARd) signaling pathway - cell viability counter screen (AID 743213); further: nearly all actives have a fitted effect of over 50% in size; further: potency means the concentration at half of the fitted maximal effect
# Outline: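 HEK293H PPARd UAS-bla cells, 5 h pre-incubation, compound + L165041 300 nM final, 17 h 37 C; B/G FRET substrate 2 h RT; then CellTiter-Glo 30 min RT, luminescence.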
# [9] = qHTS assay to identify small molecule agonists of the farnesoid-X-receptor (FXR) signaling pathway - cell viability counter screen (AID 743218); further: nearly all actives have a fitted effect of over 45% in size; further: potency means the concentration at half of the fitted maximal effect
# Outline: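 HEK 293T FXR-bla cells; 5 h pre-incubation, 16 h compound exposure at 37 C; LiveBLAzer substrate 2 h RT, then CellTiter-Glo 30 min RT, luminescence.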
# [10] = qHTS assay to identify small molecule antagonists of the farnesoid-X-receptor (FXR) signaling pathway - cell viability counter screen (AID 743221; active means well fitted cell-killing curve with a large enough effect in the repeat runs, not every such curve was filed as active; further: nearly all actives have a fitted effect of over 50% in size; further: potency means the concentration at half of the fitted maximal effect)
# Outline: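 Multiplexed counter screen: viability of FXR-bla HEK 293T cells under agonist stimulation by chenodeoxycholic acid (50 uM, final) and test compound for 16 h at 37 C, measured by CellTiter-Glo luminescence in the reporter wells.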
# [11] = target: Vitamin D3 receptor (Homo sapiens) (UniProt P11473); test: qHTS assay to identify small molecule agonists of the vitamin D receptor (VDR) signaling pathway (AID 743222; calls by dose curve)
# Vitamin D3 receptor (Homo sapiens), sequence (P11473 whole entry, looked up): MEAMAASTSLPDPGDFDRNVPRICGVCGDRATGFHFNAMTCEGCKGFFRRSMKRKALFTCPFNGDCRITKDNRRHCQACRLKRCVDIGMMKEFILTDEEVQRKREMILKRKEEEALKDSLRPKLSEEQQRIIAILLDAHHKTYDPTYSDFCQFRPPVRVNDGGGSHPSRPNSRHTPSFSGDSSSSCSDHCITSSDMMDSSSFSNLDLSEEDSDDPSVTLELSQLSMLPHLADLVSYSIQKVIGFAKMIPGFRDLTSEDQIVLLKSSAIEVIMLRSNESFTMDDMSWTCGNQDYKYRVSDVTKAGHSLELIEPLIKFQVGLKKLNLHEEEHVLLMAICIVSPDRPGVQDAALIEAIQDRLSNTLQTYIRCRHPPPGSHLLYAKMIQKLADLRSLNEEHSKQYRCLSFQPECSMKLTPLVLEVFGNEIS
# Outline: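 VDR-bla cells, 2,000/well; 4 h preincubation 37C; cpd (DMSO) 16 h; LiveBLAzer B/G substrate 2 h RT; fluorescence intensity read.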
# [12] = qHTS assay to identify small molecule agonists of the vitamin D receptor (VDR) signaling pathway - cell viability counter screen (AID 743224); further: nearly all actives have a fitted effect of over 50% in size; further: potency means the concentration at half of the fitted maximal effect
# Outline: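 Luminescence from CellTiter-Glo, read after 30 min at room temperature, reports viability of VDR-bla cells treated with compounds for 16 h at 37C in the wells used for the beta-lactamase FRET read.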
# [13] = target: Peroxisome proliferator-activated receptor gamma (Homo sapiens) (UniProt P37231); test: qHTS assay to identify small molecule antagonists of the peroxisome proliferator-activated receptor gamma (PPARg) signaling pathway (AID 743191; calls by dose curve; further: series mostly up to about 63 µM; nearly all actives have a fitted effect of over 30% in size)
# Outline: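 GeneBLAzer PPARg UAS-bla HEK293H cells, 5 h post-plating, exposed to compounds 17 h at 37C. LiveBLAzer B/G FRET substrate added for 1 h at room temperature; beta-lactamase reporter read by fluorescence intensity.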
# [14] = qHTS assay to identify small molecule agonists of the peroxisome proliferator-activated receptor delta (PPARd) signaling pathway - cell viability counter screen (AID 743211); further: nearly all actives have a fitted effect of over 55% in size; further: potency means the concentration at half of the fitted maximal effect
# Outline: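 Counter screen for cytotoxicity run in parallel with the PPARd reporter screen. Beta-lactamase reporter HEK293H cells exposed to compounds 17 h; ATP-based CellTiter-Glo luminescence quantified viability.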
# [15] = target: Peroxisome proliferator-activated receptor delta (Homo sapiens) (UniProt Q03181); test: qHTS assay to identify small molecule agonists of the peroxisome proliferator-activated receptor delta (PPARd) signaling pathway (AID 743212; calls by dose curve)
# Peroxisome proliferator-activated receptor delta (Homo sapiens), sequence (Q03181 whole entry, looked up): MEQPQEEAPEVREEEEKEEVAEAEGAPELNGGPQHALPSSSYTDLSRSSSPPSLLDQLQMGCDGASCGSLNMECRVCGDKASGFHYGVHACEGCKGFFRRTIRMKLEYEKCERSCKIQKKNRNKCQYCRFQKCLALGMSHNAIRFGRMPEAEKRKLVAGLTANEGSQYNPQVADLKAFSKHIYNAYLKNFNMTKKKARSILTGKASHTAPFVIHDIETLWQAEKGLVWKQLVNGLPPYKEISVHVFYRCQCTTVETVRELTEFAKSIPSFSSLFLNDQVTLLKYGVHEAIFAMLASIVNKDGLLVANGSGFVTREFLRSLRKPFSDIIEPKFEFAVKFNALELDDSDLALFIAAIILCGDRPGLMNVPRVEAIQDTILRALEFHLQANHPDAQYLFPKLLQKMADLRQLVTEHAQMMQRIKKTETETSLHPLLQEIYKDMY
# Outline: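 Quantitative high-throughput agonist screen in a HEK293H beta-lactamase reporter line under UAS control. Compounds in DMSO, at 37 C. Fluorescence read after 2 h with FRET substrate at room temperature.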
# [16] = target: Peroxisome proliferator-activated receptor delta (Homo sapiens) (UniProt Q03181); test: qHTS assay to identify small molecule antagonists of the peroxisome proliferator-activated receptor delta (PPARd) signaling pathway (AID 743215; active means well fitted inhibition curve with a large enough effect in the signal ratio in the repeat runs, not every such curve was filed as active; the % refers to the signal ratio;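 further: cells stimulated with agonist L165041 at 300 nM final during compound exposure; series mostly up to about 62 µM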)
# Outline: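 Read-out is beta-lactamase FRET fluorescence, measured 2 h after substrate addition at room temperature. Beforehand, UAS-bla HEK293H cells carrying the PPARd reporter were exposed to compounds with L165041 at 300 nM final for 17 h at 37 C.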
# [17] = target: Vitamin D3 receptor (Homo sapiens) (UniProt P11473); test: qHTS assay to identify small molecule antagonists of the vitamin D receptor (VDR) signaling pathway (AID 743223; active means well fitted inhibition curve with a large enough effect in the signal ratio in the repeat runs, not every such curve was filed as active; the % refers to the signal ratio)
# Outline: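 Cells carrying a VDR-driven beta-lactamase reporter (VDR-bla) were co-treated with compound and 3 nM final 1alpha,25-dihydroxyvitamin D3 for 16 h at 37C; reporter activity was measured as FRET substrate fluorescence after 2 h at room temperature.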
# [18] = qHTS assay for small molecule activators of the heat shock response signaling pathway (AID 743210; active means well fitted activation curve with a large enough effect in the signal ratio in the repeat runs, with a control signal flat, not every such curve was filed as active; the % refers to the signal ratio;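 further: HeLa cells with beta-lactamase reporter driven by heat shock elements; series mostly up to about 63 µM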)
# Outline: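 Quantitative high-throughput format using an engineered HeLa line in which heat shock response elements drive beta-lactamase; after 5 h with compound, cells received a B/G FRET substrate and fluorescence was read.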
# [19] = target: Bile acid receptor (Homo sapiens) (UniProt Q96RI1); test: qHTS assay to identify small molecule agonists of the farnesoid-X-receptor (FXR) signaling pathway (AID 743220; active means well fitted activation curve with a large enough effect in the signal ratio in the repeat runs, not every such curve was filed as active; the % refers to the signal ratio)
# Bile acid receptor (Homo sapiens), sequence (Q96RI1 whole entry, looked up): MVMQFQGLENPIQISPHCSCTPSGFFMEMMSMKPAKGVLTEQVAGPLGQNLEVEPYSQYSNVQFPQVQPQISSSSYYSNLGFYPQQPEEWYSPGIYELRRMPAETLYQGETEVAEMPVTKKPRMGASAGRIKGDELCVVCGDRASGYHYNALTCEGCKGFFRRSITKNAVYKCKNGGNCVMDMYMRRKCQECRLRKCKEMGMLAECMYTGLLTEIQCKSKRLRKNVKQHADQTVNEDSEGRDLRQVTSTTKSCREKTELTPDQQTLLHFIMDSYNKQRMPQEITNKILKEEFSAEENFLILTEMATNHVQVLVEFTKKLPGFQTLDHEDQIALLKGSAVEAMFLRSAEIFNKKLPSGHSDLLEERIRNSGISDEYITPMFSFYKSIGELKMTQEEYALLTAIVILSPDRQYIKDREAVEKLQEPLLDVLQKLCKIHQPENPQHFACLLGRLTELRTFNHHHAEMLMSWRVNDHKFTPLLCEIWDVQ
# Outline: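 Beta-lactamase reporter under UAS control in GeneBLAzer FXR HEK 293T cells (5000/well) measured with LiveBLAzer FRET substrate after 2 h at room temperature. Compound exposure lasted 16 h at 37C.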
# [20] = target: Bile acid receptor (Homo sapiens) (UniProt Q96RI1); test: qHTS assay to identify small molecule antagonists of the farnesoid-X-receptor (FXR) signaling pathway (AID 743217; active means well fitted inhibition curve with a large enough effect in the signal ratio in the repeat runs, not every such curve was filed as active; the % refers to the signal ratio)
# Outline: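 HEK 293T FXR-UAS-bla, 5000 cells/well; compound + CDCA 50 uM final; 16 h, 37 °C; B/G FRET substrate 2 h RT; fluorescence.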
structure (smiles),measurement,setting,value
CCCCN(CCCC)C(=S)S,Potency,[1],inactive
same,Potency,[2],inactive
same,Potency,[3],inactive
same,Potency,[4],inactive
same,Potency,[5],inactive
same,Potency,[6],inactive
same,Potency,[7],inactive
same,Potency,[8],inactive
same,Potency,[9],inactive
same,Potency,[10],inactive
same,Potency,[11],inactive
same,Potency,[12],inactive
Cc1cccc(Cc2cnc[nH]2)c1C,Potency,[1],13.3 µM (active)
same,Potency,[2],inactive
same,Potency,[3],inactive
same,Potency,[13],inactive
same,Potency,[6],inactive
same,Potency,[7],inactive
same,Potency,[14],inactive
same,Potency,[15],inactive
same,Potency,[16],inactive
same,Potency,[9],inactive
same,Potency,[10],inactive
same,Potency,[17],inactive
same,Potency,[12],inactive
[O]=[Cr](=[O])([OH])[O][Cr](=[O])(=[O])[OH],Potency,[1],inactive
same,Potency,[2],inactive
same,Potency,[3],inactive
same,Potency,[4],3.93 µM (active) and 7.74 µM (active)
same,Potency,[6],21.9 µM (active) and 30.6 µM (active)
same,Potency,[7],39.3 µM (active) and 43.6 µM (active)
same,Potency,[14],22.1 µM (active) and 27.5 µM (active)
same,Potency,[8],7.83 µM (active) and 21.8 µM (active)
same,Potency,[9],27.5 µM (active)
same,Potency,[10],19.7 µM (active) and 24.5 µM (active)
same,Potency,[11],inactive
same,Potency,[12],17.5 µM (active) and 21.8 µM (active)
C[N+]1(C)[C@@H]2CC[C@H]1CC(OC(=O)C(CO)c1ccccc1)C2 (stereo not given in full),Potency,[1],inactive
same,Potency,[2],inactive
same,Potency,[3],inactive
same,Potency,[4],inactive
same,Potency,[6],inactive
same,Potency,[7],inactive
same,Potency,[18],inactive
same,Potency,[14],inactive
same,Potency,[15],inactive
same,Potency,[8],inactive
same,Potency,[16],inactive
same,Potency,[9],inactive
same,Potency,[10],inactive
same,Potency,[12],inactive
Cc1nn(-c2cc(NS(C)(=O)=O)c(Cl)cc2Cl)c(=O)n1C(F)F,Potency,[1],inactive
same,Potency,[2],inactive
same,Potency,[3],inactive
same,Potency,[4],inactive
same,Potency,[6],inactive
same,Potency,[18],inactive
same,Potency,[14],inactive
same,Potency,[15],inactive
same,Potency,[8],inactive
same,Potency,[9],inactive
same,Potency,[10],inactive
same,Potency,[11],inactive
same,Potency,[17],inactive
same,Potency,[12],inactive
COC(=O)/C=C(\C)OP(=O)(OC)OC,Potency,[1],inactive
same,Potency,[2],inactive
same,Potency,[3],inactive
same,Potency,[6],inactive
same,Potency,[7],inactive
same,Potency,[14],inactive
same,Potency,[15],inactive
same,Potency,[8],inactive
same,Potency,[9],inactive
same,Potency,[19],inactive
same,Potency,[10],inactive
same,Potency,[11],inactive
same,Potency,[17],inactive
same,Potency,[12],inactive
CCCCC/C=C\C/C=C\C/C=C\C/C=C\CCCC(=O)NCC(=O)O,activation,[1],-2.57% [at 8.47 µM] (inactive)
same,"viability change, negative = cytotoxic",[2],8.28% [at 8.47 µM] (inactive)
same,activation,[3],-0.604% [at 7.08 µM] (inactive)
same,Potency,[4],inactive
same,Potency,[6],inactive
same,Potency,[9],29.8 µM (active)
same,Potency,[11],inactive
same,Potency,[12],inactive
Oc1cccc(Cl)c1Cl,Potency,[1],inactive
same,Potency,[2],inactive
same,Potency,[3],inactive
same,Potency,[5],inactive
same,Potency,[6],inactive
same,Potency,[7],inactive
same,Potency,[18],inactive
same,Potency,[8],inactive
same,Potency,[16],inactive
same,Potency,[9],inactive
same,Potency,[10],inactive
same,Potency,[12],inactive
CNC(=O)/C=C(\C)OP(=O)(OC)OC,Potency,[1],inactive
same,Potency,[2],inactive
same,Potency,[3],inactive
same,Potency,[13],inactive
same,Potency,[5],inactive
same,Potency,[6],inactive
same,Potency,[7],inactive
same,Potency,[15],inactive
same,Potency,[8],inactive
same,Potency,[16],inactive
same,Potency,[20],inactive
same,Potency,[19],inactive
same,Potency,[10],inactive
same,Potency,[11],inactive
same,Potency,[17],inactive
ClC1=C(Cl)[C@]2(Cl)[C@H]3[C@H]([C@@H]4C=C[C@H]3C4)[C@@]1(Cl)C2(Cl)Cl,Potency,[1],inactive
same,Potency,[2],inactive
same,Potency,[3],inactive
same,Potency,[4],49 µM (active)
same,Potency,[5],inactive
same,Potency,[6],inactive and 54.5 µM (active)
same,Potency,[7],inactive and 24.5 µM (active)
same,Potency,[14],inactive and 15.5 µM (active)
same,Potency,[15],inactive
same,Potency,[8],inactive
same,Potency,[16],inactive
same,Potency,[9],38.9 µM (active)
same,Potency,[10],inactive
same,Potency,[11],inactive
same,Potency,[17],inactive
same,Potency,[12],inactive and 54.9 µM (active)
